We go through 24 molecules from PubChem BioAssay (NCI).

Test systems include RPMI-8226 leukemia; OVCAR-8 ovarian; OVCAR-5 ovarian; OVCAR-4 ovarian; SK-OV-3 ovarian; IGROV1 ovarian; OVCAR-3 ovarian; HS 578T breast; NCI/ADR-RES ovarian.
Holding throughout (assay): NCI-60 one-dose screen, 48 h (100 = growth as untreated, 0 = no growth, -100 = all killed)
Holding throughout (settings): 10 µM unless noted

About 83,000 compounds went through this panel and 20% of them were active in at least one assay; those are over-represented in the sample as a whole.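 The test compound was applied at a single concentration to cells in 96-well plates for 48 hours, and percent growth was recorded.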 A number with no mark means an inactive call. Active and inactive are the calls of the source. How the source made its calls: active means growth percent below 10; inactive means the rest.

As to `Cc1ccc(-n2cc(-c3ccccc3)c3c2N=NN2CCN=C32)cc1`, the growth with RPMI-8226 leukemia is 93.4%; with OVCAR-8 ovarian it was 107%; with OVCAR-5 ovarian, 101%; in the experiment on OVCAR-4 ovarian it was 97.2%; in the experiment on SK-OV-3 ovarian, 104%; in the experiment on IGROV1 ovarian it was 88.5%. The growth is 106% with OVCAR-3 ovarian, 100% with HS 578T breast and 102% in the experiment with NCI/ADR-RES ovarian.
For `COc1ccc(-c2cnc3c(-c4cccc5cnccc45)cnn3c2)cc1`, the growth in the experiment with RPMI-8226 leukemia was 40.8%; with OVCAR-8 ovarian it was 41.8%; in the experiment on OVCAR-5 ovarian, 96.1%; in the experiment on OVCAR-4 ovarian, 36.4%; in the experiment with SK-OV-3 ovarian it was 68.6%; in the experiment with IGROV1 ovarian, 83.5%. For the same molecule, the figures for the growth in the experiment with OVCAR-3 ovarian, with HS 578T breast and with NCI/ADR-RES ovarian were 73.4%, 74% and 56.3%, respectively.
`COc1cc(/C=C/C(=O)c2nc3cc(F)ccc3nc2C)cc(OC)c1OC`: the growth in the experiment on RPMI-8226 leukemia was -4.08% (active); in the experiment on OVCAR-8 ovarian it was 36%; with OVCAR-5 ovarian, 89.7%; with OVCAR-4 ovarian, 77.8%; in the experiment on SK-OV-3 ovarian it was 113%; in the experiment with IGROV1 ovarian, 34.8%. Moreover, the growth with HS 578T breast is 61.4%; with NCI/ADR-RES ovarian, 41.3%.
Consider `COc1ccc(C(=O)/C=C/c2cc3ccccc3n3nnnc23)cc1`, for which the growth is 98.7% with RPMI-8226 leukemia; 109% with OVCAR-8 ovarian; 108% in the experiment with OVCAR-5 ovarian; 106% in the experiment on OVCAR-4 ovarian; 102% with SK-OV-3 ovarian; 109% in the experiment on IGROV1 ovarian. Besides, the growth was 113% in the experiment on OVCAR-3 ovarian, 106% in the experiment with HS 578T breast and 113% in the experiment with NCI/ADR-RES ovarian.
As to `O=C1NN(C(=O)c2ccccc2)C(c2ccc(Cl)c(Cl)c2)=C/C1=C\c1ccc([N+](=O)[O-])cc1`, the growth in the experiment on RPMI-8226 leukemia is 59.2%; in the experiment on OVCAR-8 ovarian, 89.3%; in the experiment with OVCAR-5 ovarian, 113%; in the experiment on OVCAR-4 ovarian, 75.2%; in the experiment with SK-OV-3 ovarian, 96.7%; in the experiment with IGROV1 ovarian, 84.3%. Moreover, the growth in the experiment on HS 578T breast was 78.3%.
With `O=C(Nc1ncc(Cc2cc(Cl)ccc2Cl)s1)c1cccs1`, the growth in the experiment with RPMI-8226 leukemia is 57.2%; with OVCAR-8 ovarian, 74.4%; with OVCAR-5 ovarian, 73.9%; in the experiment on OVCAR-4 ovarian, 80%; with SK-OV-3 ovarian, 72.1%; in the experiment with IGROV1 ovarian, 59.3%. The results for the growth in the experiment on OVCAR-3 ovarian, in the experiment with HS 578T breast and in the experiment with NCI/ADR-RES ovarian were 65.2%, 74.3% and 34.7%, respectively.
Turning to `O=C1c2ccc3c4c(ccc(c24)C(=O)N1CCCNCc1ccccc1)C(=O)N(CCCNCc1ccccc1)C3=O`, the growth in the experiment on RPMI-8226 leukemia is -36.7% (active); in the experiment on OVCAR-8 ovarian, -50.7% (active); in the experiment with OVCAR-5 ovarian, -20.6% (active); with OVCAR-4 ovarian, -97.2% (active); with SK-OV-3 ovarian, -11.4% (active); in the experiment on IGROV1 ovarian, -23.4% (active). Also, the growth was -63.4% (active) with OVCAR-3 ovarian, -32.3% (active) in the experiment on HS 578T breast and -26.5% (active) with NCI/ADR-RES ovarian.
With `Cc1nc2sccn2c1-c1nc2sccn2c1/C=C1/C(=O)Nc2ccccc21`, the growth with RPMI-8226 leukemia is 20.1%; with OVCAR-8 ovarian it was 52.1%; in the experiment on OVCAR-5 ovarian, 41.8%; in the experiment with OVCAR-4 ovarian it was 63.6%; in the experiment on SK-OV-3 ovarian, 31.2%; with IGROV1 ovarian, -15.5% (active). For the same molecule, the growth in the experiment with OVCAR-3 ovarian was -30.9% (active); in the experiment with HS 578T breast it was 31.8%; with NCI/ADR-RES ovarian it was 47.9%.
Regarding `O=[N+]([O-])c1ccc(N=Nc2cc(S(=O)(=O)O)c3cccc(S(=O)(=O)O)c3c2O)cc1`, the growth is 104% in the experiment with RPMI-8226 leukemia; 108% in the experiment with OVCAR-8 ovarian; 113% in the experiment with OVCAR-5 ovarian; 114% with OVCAR-4 ovarian; 102% in the experiment with SK-OV-3 ovarian; 72.8% in the experiment with IGROV1 ovarian. For the same molecule, the growth in the experiment with OVCAR-3 ovarian is 121%; in the experiment with HS 578T breast, 130%; in the experiment with NCI/ADR-RES ovarian, 104%.
As to `CC(C)=CCC[C@](C)(O)[C@H]1CC[C@]2(C)[C@@H]1CC[C@@H]1[C@@]3(C)C/C(=C/c4ccccc4)C(=O)C(C)(C)[C@@H]3CC[C@]12C`, the growth is 79.3% in the experiment on RPMI-8226 leukemia; 93.4% with OVCAR-8 ovarian; 102% in the experiment on OVCAR-5 ovarian; 89.2% with OVCAR-4 ovarian; 97.8% in the experiment with SK-OV-3 ovarian; 101% with IGROV1 ovarian. Also, the growth in the experiment on OVCAR-3 ovarian was 103%; with HS 578T breast it was 91.3%; in the experiment on NCI/ADR-RES ovarian, 100%.
Turning to `CCNc1nc2ccc(Nc3ccnc4cc(Cl)ccc34)cc2[nH]1`, the growth with RPMI-8226 leukemia is 86.7%; in the experiment on OVCAR-8 ovarian, 75.8%; in the experiment with OVCAR-5 ovarian, 113%; with OVCAR-4 ovarian, 82.6%; with SK-OV-3 ovarian, 108%; with IGROV1 ovarian, 91.3%. Also, the growth with OVCAR-3 ovarian is 107%; in the experiment on HS 578T breast, 91.4%; in the experiment with NCI/ADR-RES ovarian it was 95.8%.
For `COc1ccc(-c2cnc3c(-c4cccc5ncccc45)cnn3c2)cc1`, the growth in the experiment on RPMI-8226 leukemia was 68.1%; with OVCAR-8 ovarian it was 26.8%; in the experiment on OVCAR-5 ovarian it was 82.1%; with OVCAR-4 ovarian, 6.3% (active); with SK-OV-3 ovarian it was 24.4%; in the experiment on IGROV1 ovarian, 45.1%. Moreover, the growth in the experiment on OVCAR-3 ovarian was 57.7%; in the experiment on HS 578T breast it was 25.4%; in the experiment with NCI/ADR-RES ovarian it was 45.4%.
For the molecule `COC(=O)C(CC=O)C(=O)C(=O)Nc1cccc(C(F)(F)F)c1` (stereo not given), the growth in the experiment with OVCAR-5 ovarian is 112%; with OVCAR-4 ovarian it was 105%; with SK-OV-3 ovarian it was 93.5%; with IGROV1 ovarian, 102%; in the experiment on OVCAR-3 ovarian, 106%; with HS 578T breast, 90.6%. Further, the growth in the experiment with NCI/ADR-RES ovarian was 107%.
Take `O=C(/C=C/c1c(-c2ccc(Cl)cc2)nn(-c2ccccc2)c1C(F)(F)F)c1ccc(Cl)cc1`: the growth in the experiment on OVCAR-8 ovarian is 77.8%; in the experiment with OVCAR-5 ovarian, 102%; in the experiment with OVCAR-4 ovarian it was 89%; with IGROV1 ovarian it was 102%; in the experiment with OVCAR-3 ovarian, 95.3%; with HS 578T breast, 92.2%. Further, the growth in the experiment on NCI/ADR-RES ovarian was 97.4%.
For the molecule `CC(C)c1ccc(Nc2ccc3c(OCCCN4CCN(C)CC4)cccc3n2)cc1`, the growth in the experiment on RPMI-8226 leukemia is 2.88% (active); in the experiment with OVCAR-8 ovarian it was 88.7%; with OVCAR-4 ovarian it was 74.2%; in the experiment on SK-OV-3 ovarian it was 99.9%; in the experiment with IGROV1 ovarian, 83.1%; in the experiment with OVCAR-3 ovarian, 79.4%. Moreover, the growth in the experiment with HS 578T breast was 77%.
As for `Cn1cc(-c2nc(-c3c[nH]c4c(Cl)nccc34)cs2)c2cc(Br)ccc21`, the growth was 78.6% in the experiment with RPMI-8226 leukemia; 80.2% in the experiment with OVCAR-8 ovarian; 97.6% in the experiment on OVCAR-5 ovarian; 90.5% in the experiment with OVCAR-4 ovarian; 95.6% in the experiment on SK-OV-3 ovarian; 102% in the experiment on IGROV1 ovarian. Besides, the growth with HS 578T breast is 85.6%; in the experiment on NCI/ADR-RES ovarian it was 97.6%.
For `N#CC1=C(N)Oc2c(ccc3ccccc23)C1c1ccccc1Cl` (stereo not given), the growth is 30.1% in the experiment with RPMI-8226 leukemia; 38.8% with OVCAR-5 ovarian; 42.2% with OVCAR-4 ovarian; 59.3% in the experiment with SK-OV-3 ovarian; 24.9% in the experiment with IGROV1 ovarian; 5.72% (active) with OVCAR-3 ovarian. Also, the growth with HS 578T breast is 16.8%; in the experiment with NCI/ADR-RES ovarian, -0.548% (active).
Consider `CC1(C)NCCC[C@]2(C)[C@H]3CC[C@@H]4[C@H]5[C@H](C(=O)/C=C/c6ccco6)CC[C@]5(CO)CC[C@@]4(C)[C@]3(C)CC[C@@H]12`, for which the growth in the experiment with RPMI-8226 leukemia is 44.2%; with OVCAR-8 ovarian, 95.2%; with OVCAR-4 ovarian it was 79.9%; in the experiment with SK-OV-3 ovarian, 93.1%; in the experiment on IGROV1 ovarian, 89.5%; in the experiment on OVCAR-3 ovarian, 92.6%. For the same molecule, in the experiment with HS 578T breast, the growth is 86.8%.
For `C#Cc1cccc(NC(=O)c2cccc(NC(=O)CCl)c2)c1`, the growth is -3.03% [8.25 µM] (active) in the experiment with RPMI-8226 leukemia; -28.3% [8.25 µM] (active) in the experiment on OVCAR-8 ovarian; 8.37% [8.25 µM] (active) with OVCAR-5 ovarian; -38.1% [8.25 µM] (active) in the experiment on OVCAR-4 ovarian; -53.5% [8.25 µM] (active) with IGROV1 ovarian; -71.3% [8.25 µM] (active) in the experiment with OVCAR-3 ovarian. Besides, the growth with HS 578T breast is 31.8% [8.25 µM].
Consider `Cc1nc2sccn2c1-c1cn2ccsc2n1`, for which the growth was 65% with RPMI-8226 leukemia; 96% in the experiment with OVCAR-8 ovarian; 70.8% in the experiment on OVCAR-4 ovarian; 94.9% with SK-OV-3 ovarian; 14.3% with IGROV1 ovarian; 87% in the experiment with HS 578T breast. Also, the growth in the experiment on NCI/ADR-RES ovarian is 98%.
Turning to `C[C@H]1[C@H]2[C@H]3CC[C@@H]4[C@@]5(C)CC[C@H](O)C(C)(C)[C@@H]5CC[C@@]4(C)[C@]3(C)CC[C@]23CO[C@]1(C)[C@@H](C(=O)/C=C\c1ccco1)C3`, the growth in the experiment on RPMI-8226 leukemia was 106%; in the experiment with OVCAR-8 ovarian, 99.3%; in the experiment with OVCAR-4 ovarian it was 111%; with SK-OV-3 ovarian, 103%; in the experiment with IGROV1 ovarian, 108%; in the experiment on OVCAR-3 ovarian it was 103%. The growth with HS 578T breast is 95.8%; in the experiment on NCI/ADR-RES ovarian, 95.3%.
As to `CCCCCCCC(=O)OCC/C=C/C1OC1C1OC(=O)/C=C\C=C\C(=O)N(C(C)=O)C(=O)/C=C(/C)CCC2OC2C1OC(=O)NC(C)=O` (stereo not given), the growth in the experiment with RPMI-8226 leukemia was 45.2%; in the experiment on OVCAR-8 ovarian it was 85.1%; in the experiment with OVCAR-5 ovarian, 79.5%; in the experiment with OVCAR-4 ovarian it was 97.2%; with SK-OV-3 ovarian it was 96%; with IGROV1 ovarian it was 62.7%. Further, the growth with HS 578T breast was 87.5%; in the experiment on NCI/ADR-RES ovarian it was 78.1%.
Turning to `N#C/C(=C\c1cccc(C#N)c1)c1ccccc1`, the growth in the experiment on OVCAR-8 ovarian is 111%; in the experiment on OVCAR-5 ovarian, 100%; in the experiment with OVCAR-4 ovarian it was 98.8%; in the experiment on SK-OV-3 ovarian, 105%; with IGROV1 ovarian, 107%; with OVCAR-3 ovarian it was 105%. In addition, the growth with HS 578T breast was 106%; in the experiment on NCI/ADR-RES ovarian, 101%.
Regarding `CCCCC/C=C/C(C)=C/C1CC(C)C/C=C/CCC(O)C(OC(N)=O)CCC(C)CC(O)C(C)C(=O)O1` (stereo not given), the growth in the experiment with RPMI-8226 leukemia is 56.3%; in the experiment on OVCAR-8 ovarian, 98.5%; with OVCAR-4 ovarian, 107%; in the experiment with SK-OV-3 ovarian, 111%; with IGROV1 ovarian, 87.3%; in the experiment with OVCAR-3 ovarian, 129%. Besides, the growth is 94% in the experiment with HS 578T breast and 96% in the experiment with NCI/ADR-RES ovarian.
